The results in this text go back to PubChem BioAssay AID2235 (The Scripps Research Institute Molecular Screening Center, 2010).

Usually inhibition stands for the drop in the measured response relative to a control, in per cent.

Molecules are shown by their SMILES. Among all 320,000 compounds or so, about 2,800 (0.88%) were called active. This excerpt belongs to a sample that is enriched for actives. A number with no mark means an inactive call.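 Rule for the calls: active = inhibition above the mean inhibition of all tested compounds plus 3 SD, computed separately for each screening campaign (cut at about 15% in these data); inactive = the rest.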

Chain of Serine/threonine-protein phosphatase PP1-alpha catalytic subunit (Homo sapiens) (P62136 whole entry, looked up): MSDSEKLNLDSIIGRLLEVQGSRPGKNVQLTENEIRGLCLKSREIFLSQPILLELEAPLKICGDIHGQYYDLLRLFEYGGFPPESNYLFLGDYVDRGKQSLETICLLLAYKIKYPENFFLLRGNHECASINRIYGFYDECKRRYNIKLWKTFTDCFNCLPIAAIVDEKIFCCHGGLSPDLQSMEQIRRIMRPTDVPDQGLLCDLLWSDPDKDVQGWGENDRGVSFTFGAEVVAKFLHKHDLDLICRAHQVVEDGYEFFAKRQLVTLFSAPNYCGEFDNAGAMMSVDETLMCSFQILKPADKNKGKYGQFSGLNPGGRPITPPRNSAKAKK

The test addresses Serine/threonine-protein phosphatase PP1-alpha catalytic subunit (Homo sapiens) (UniProt P62136). The test can be described thus: PP1-alpha phosphatase inhibitors, primary screen, counter-screen for PP5 inhibitor project, biochemical, fluorescence, OMFP substrate, single point (AID 2235). To be noted: purified PP1alpha, at 6.7 µM, hits give high values. On the technique in general: The purpose of a counterscreen is to sort out artefacts and off-target activity.
As to `CCOc1ccc(C(=O)NC(C(=O)NCc2ccccn2)C(C)C)cc1` (stereo not given), the inhibition was 1.59%.

In the case of `COc1cccc(N2CCN(c3ccc4nnc(CCC(=O)N5CCN(C)CC5)n4n3)CC2)c1`, the inhibition was -3.98%.

In the case of `Cc1ccc(C(=O)NNC(=O)c2cccs2)cc1`, the inhibition is 3.43%.

Regarding `Cc1ccc2nc(N3C(=O)C(O)=C(C(=O)c4ccco4)C3c3cccc(O)c3)sc2c1` (stereo not given), the inhibition is 21.7% (active).

Turning to `Cc1ccc(C2Nc3cccc4cccc(c34)N2)cc1`, the inhibition is 1.42%.

Regarding `NC(=O)c1ccsc1NC(=O)c1ccco1`, the inhibition is 1.47%.

In the case of `N#Cc1ccc(Oc2cc(C(F)(F)F)nc(-c3ccccn3)n2)cc1`, the inhibition was -1.29%.

Consider `CCc1ccc(-c2nn(-c3ccccc3)cc2CSC(=N)N)cc1`, for which the inhibition is 16.1% (active).

As for `O=C(c1cn(-c2ccccc2)nc1-c1cccnc1)N1CCN(S(=O)(=O)c2ccccc2F)CC1`, the inhibition was -1.36%.

On to `Cc1ccc(Nc2nc(CSc3nnnn3-c3ccccc3)cc(=O)[nH]2)cc1`, for which the inhibition is 37.6% (active).

For `COc1ccc(OC)c(NC(=O)CN(Cc2ccc(Cl)cc2)S(C)(=O)=O)c1`, the inhibition was 0.99%.

For the molecule `O=C1N=C(N2CCCC2)S/C1=C\c1cccc(Br)c1`, the inhibition was -0.89%.

On to `CCCCC(=O)Nc1ccc(C(=O)Nc2cc(C(F)(F)F)ccc2Cl)cc1`, for which the inhibition was 1.1%.

`Cc1ccc(-c2cc(C(=O)NCc3cn(C)nc3C)c3cc(Br)ccc3n2)cc1`: the inhibition is 15.4% (active).

Regarding `Cc1ccc(C)c2[nH]c(=O)c(CN(Cc3cccnc3)C(=S)NCc3ccco3)cc12`, the inhibition is 1.73%.

As to `COc1cc(Br)c(-c2sc(Nc3ccccc3)n[n+]2-c2ccccc2)cc1OC`, the inhibition is -0.57%.

As to `CCC(C)N(C(=O)CSc1nnnn1-c1ccccc1OC)C1CCS(=O)(=O)C1` (stereo not given), the inhibition is -1.76%.

In the case of `CS(=O)(=O)N(Cc1nc2sc3c(c2c(=O)[nH]1)CCCC3)C1CCCCC1`, the inhibition is 1.31%.

For the molecule `COc1ccc(CN2CCNC(=O)C2CC(=O)NCc2cn[nH]c2-c2ccccc2)c(F)c1` (stereo not given), the inhibition was 3.63%.

For the molecule `N=c1n(Cc2ccc(Cl)cc2)c2ccccc2n1CC(O)c1ccco1` (stereo not given), the inhibition was 21.9% (active).

Consider `Cc1cc(C(=O)CCl)c(C)n1CC1COc2ccccc2O1` (stereo not given), for which the inhibition is -1.57%.

On to `Nc1ncnc(Nc2cccc(Cl)c2Cl)n1`, for which the inhibition was -0.33%.

With `COc1ccc(C2C(C(C)=O)=C(O)C(=O)N2c2nccs2)cc1` (stereo not given), the inhibition is -3.06%.

For `C=CCn1c(=NC(=O)c2cccs2)sc2cc(NC(C)=O)ccc21`, the inhibition is 14.5%.

`Cc1cc(C)cc(NC(=O)NCc2ccccn2)c1`: the inhibition was -2.05%.

For `Cc1ccccc1S(=O)(=O)N1[C@@H](c2cccc(Cl)c2)C(C(=O)O)=CC[C@H]1c1ccc(Cl)cc1`, the inhibition was 20.5% (active).

Turning to `COc1cccc(C2Nc3cccc4cccc(c34)N2)c1`, the inhibition is 3.61%.

Consider `CCOc1ccc(NC(=O)CCNC(=O)c2ccc(Br)cc2)cc1`, for which the inhibition is 1.21%.

As to `CC1CCCCN1C(=O)Cn1c(=O)oc2cc(S(=O)(=O)N3CCCCC3)ccc21` (stereo not given), the inhibition is 5.73%.

As for `Cc1ccc(Oc2nc(-c3ccccn3)nc3ccccc23)cc1`, the inhibition is 17.4% (active).

For `O=S(=O)(NCc1ccc2c(c1)OCO2)c1cccc2nsnc12`, the inhibition is -1.4%.

Turning to `CC(=O)c1cccc(NC(=O)COc2ccc(S(=O)(=O)N3CCOCC3)cc2)c1`, the inhibition was -2.4%.

With `CCCCn1c(N)c(N(CC(C)C)C(=O)c2cccc(S(=O)(=O)N3CC(C)OC(C)C3)c2)c(=O)[nH]c1=O` (stereo not given), the inhibition was -0.35%.

Take `CC1CCCCN1S(=O)(=O)CCNC(=O)c1ccccc1` (stereo not given): the inhibition is -2.78%.

As for `O=C(NCCc1ccccc1)C1CCC(Cn2c(=O)c3ccccc3n(Cc3cccnc3)c2=O)CC1` (stereo not given), the inhibition is -0.9%.

As to `CC1CCCCN1S(=O)(=O)c1ccc(C(=O)Nc2nnc(-c3cccs3)o2)cc1` (stereo not given), the inhibition is 25.9% (active).

As to `CCn1c(SCC(=O)N/N=C/C=C/c2ccccc2[N+](=O)[O-])nnc1-c1ccccc1`, the inhibition is -0.35%.

`C=CCn1c(=N)n(CC(O)COc2ccc(OC)cc2)c2ccccc21` (stereo not given): the inhibition was -0.92%.

For the molecule `CCCN(CC(=O)Nc1ccc(OC)c(OC)c1)CC(=O)Nc1ccc(F)c(F)c1F`, the inhibition was -0.52%.

`COc1cc(OC)c(/C=N/NC(=O)c2ccc([N+](=O)[O-])cc2)cc1Br`: the inhibition was -0.65%.

As to `COc1ccc(CCNC(=O)COC(=O)c2ccc[nH]c2=O)cc1`, the inhibition was -2.04%.

Consider `O=C(COC(=O)c1ccccc1Br)Nc1nnc(-c2ccccc2)o1`, for which the inhibition was 13.9%.

Regarding `Cc1ccc(C)c(Cn2cnc3c(oc4ccccc43)c2=O)c1`, the inhibition was 1.24%.

Take `COC(=O)C1=NNC2(c3ccc(C)cc3)C(=O)N(c3cccc(C)c3C)C(=O)C12` (stereo not given): the inhibition is 2.4%.

With `COc1ccc(/C=C2\SC(=S)N(CCCC(=O)NC3CCCC3)C2=O)cc1OC`, the inhibition was 3.46%.

On to `Cc1cc(NC(=O)OC(C)C)ccc1-c1ccc(NC(=O)OC(C)C)cc1C`, for which the inhibition was -5.37%.

Take `O=C(N/N=C\C1CC=CCC1)c1ccc(Br)o1` (stereo not given): the inhibition was 2.42%.

On to `CC(C)c1ccc(/C=C/C(=O)NNC(=O)c2cccnc2)cc1`, for which the inhibition is -4.56%.

For the molecule `Cc1cc(-c2csc(N)n2)c(C)n1-c1ccccc1`, the inhibition is 25.1% (active).

For `CC1(C)O[C@@H]2[C@H](O1)[C@@H](CO)O[C@H]2n1c(N2CCCCC2)nc2c(N)ncnc21`, the inhibition was -3.13%.

With `CN(C)CCNC(=O)c1[nH]nc2c1CCc1ccccc1-2`, the inhibition was -1.2%.

As for `CCN(CC(=O)NCc1cccs1)C(=O)c1ccc(OC)c(S(=O)(=O)N2CCOCC2)c1`, the inhibition was -5.16%.

On to `CC1(C)O[C@@H]2[C@H](O1)[C@@H](COS(=O)(=O)O)O[C@H]2n1ccc(=O)[nH]c1=O`, for which the inhibition is 1.54%.

For the molecule `O=S(=O)(c1ccc(F)cc1)N1CCN(C(=S)NCc2ccco2)CC1`, the inhibition is -1.26%.

Take `O=C(/C=C/c1ccco1)Nc1ccc(Oc2ccccc2)cc1`: the inhibition was 3.61%.

Consider `O=C(O)C(c1ccccc1)N1C(=O)/C(=C\c2ccc(-c3cccc(Cl)c3)o2)SC1=S` (stereo not given), for which the inhibition was 18.4% (active).

As for `CCCn1nnnc1NCc1ccc(CC)cc1`, the inhibition is 0.05%.

As to `Cc1ccc(C(=O)NNC(=O)c2cc3cc4ccccc4nc3s2)cc1`, the inhibition is 15.8% (active).

Turning to `CC(C)=CC(=O)Nc1nnc(-c2ccc(F)cc2)s1`, the inhibition is -5.78%.

For the molecule `O=C(NCc1ccc2c(c1)OCO2)C12CC3CC(CC(C3)C1)C2`, the inhibition was -3.56%.

As to `COc1ccc(Cn2nnc3c(=O)[nH]c(C4CCN(C(=O)c5ccccc5Cl)CC4)nc32)cc1`, the inhibition is 1.01%.

As to `Cc1ccc(CNC(=O)CCN2C(=O)[C@@H]3Cc4ccccc4CN3C2=O)cc1`, the inhibition was 3.38%.

Regarding `CCOc1ccc(C(=O)Nc2ccc(S(=O)(=O)NCC3CCCO3)cc2)cc1OCC` (stereo not given), the inhibition was -1.6%.

Take `C=C(Br)Cn1c(CCCC)nc2ccccc21`: the inhibition is -2.53%.

As for `Cc1ccc(C)c(NC(=O)CSc2nc3c(oc4ccccc43)c(=O)n2-c2ccccc2)c1`, the inhibition is 10.1%.

In the case of `CCC(C)(C)NC(=O)C(c1ccc(O)cc1)N(C(=O)Cn1nnc2ccccc21)c1ccc(NC(C)=O)cc1` (stereo not given), the inhibition was 4.46%.

`CSc1ccccc1NC(=O)c1cc(C2CC2)on1`: the inhibition was 0.1%.

In the case of `CCn1cc(C(=O)NC2CCCCCC2)c(=O)c2cc(S(=O)(=O)N3CCCCC3)ccc21`, the inhibition was -1.18%.

Consider `O=C(CSc1nc2ccccc2c(=O)n1CCCO)NC1CC1`, for which the inhibition is -4.92%.

`O=Cc1c(Cl)cccc1Cl`: the inhibition was -3.41%.

As to `O=C(Nc1nnc(CCOCCOCCc2nnc(NC(=O)c3ccco3)s2)s1)c1ccco1`, the inhibition was -2.12%.

Take `CCCCN(C)CCCNC(=O)c1cc(-c2cccs2)nc2ccccc12`: the inhibition was 1.01%.

`CCCCCCCCCCOC(=O)Cn1c(COc2cccc(OC)c2)[n+](C)c2ccccc21`: the inhibition was 33% (active).

Take `CCOC(=O)COn1c(=O)c(-c2ccc(OCC)cc2)[n+]([O-])c2ccccc21`: the inhibition is -1.29%.

`COc1ccc(S(=O)(=O)N2CCOC2CNC(=O)C(=O)NCc2ccncc2)cc1OC` (stereo not given): the inhibition is -2.33%.

With `CC(=O)NCc1ccc(-c2csc(NC(=O)CCCc3nc4ccccc4c(=O)[nH]3)n2)cc1`, the inhibition is -1.25%.

As for `COc1ccc2c(c1)c(C(=O)N/N=C/c1cccs1)c(C)n2C`, the inhibition is -3.65%.

In the case of `Cc1ccc(S(=O)(=O)N(C)c2ccc(OCC(=O)NC3=NCCS3)cc2)cc1`, the inhibition was -1.97%.

As for `COc1ccc(/C=N/NC(=O)Nc2ccc3nsnc3c2)c(OC)c1`, the inhibition was 15.8% (active).

In the case of `Cc1cc(N2C(=O)C(O)=C(C(=O)c3ccc(C)o3)C2c2ccc(OCc3ccccc3)cc2)no1` (stereo not given), the inhibition is 26.8% (active).

Consider `Cc1ccc([C@@H]2CC=C(C(=O)O)[C@H](c3cccc(Cl)c3)N2S(=O)(=O)c2ccc(C)cc2)cc1`, for which the inhibition was 5.69%.

In the case of `Cc1nc2cc(NC(=O)NCc3ccccc3)ccc2o1`, the inhibition was -6.2%.

Take `CC(C)Cn1c(N)c(C(=O)COC(=O)C2CCCN2C(=O)c2cccs2)c(=O)n(C)c1=O` (stereo not given): the inhibition is 3.85%.

As to `Fc1cccc(Cl)c1COc1ccc(-c2nnco2)cc1`, the inhibition is 0.3%.

For the molecule `COc1ccc(C)cc1Nc1n[n+](-c2ccccc2)c(-c2cccc(Cl)c2Cl)s1`, the inhibition is 15.2% (active).

Regarding `CCOc1ccc(NC(=O)CN(C)CC(=O)NC(C)c2ccccc2)cc1OCC` (stereo not given), the inhibition was -1.29%.

As for `Cc1ccc(Oc2nc3ccccc3n3c(C)nnc23)cc1`, the inhibition was -3.88%.

`CCCc1ccc(OCC(=O)NNC(=S)NC(=O)c2ccco2)cc1`: the inhibition is 18.6% (active).

Turning to `COc1ccc(/C=N/NC(=O)c2cc(-c3cccc(C)c3)nc3ccccc23)cc1O`, the inhibition is -0.69%.

With `CCCCN(CCCC)CCC(O)c1cc2c(Cl)cc(Cl)cc2c2cc(C(F)(F)F)ccc12` (stereo not given), the inhibition is 17% (active).
